Experimental findings from the antibiotic and cytotoxicity screens of Wong et al. (2023) are described below.

In all, about 39,000 compounds went through this assay and about 3,300 (8.5%) were called active. The full list was thinned out, with actives kept by preference.

This test concerns HepG2. As to the kind of experiment: cytotoxicity call (relative viability < 0.9). The settings on record: 10 µM.
With `CNC(=O)C[C@@H]1CC[C@H]2[C@@H](COC[C@@H](O)CN2C(=O)c2ccccn2)O1`, the cytotoxicity call was “inactive”.

For `COc1ccc(S(=O)(=O)N(C)C[C@H]2Oc3cc(-c4ccccc4OC)ccc3S(=O)(=O)N([C@H](C)CO)C[C@H]2C)cc1`, the cytotoxicity call is “active”.

On to `COc1ccc(NC(=O)Nc2ccc3c(c2)CC(=O)N([C@@H](C)CO)C[C@H](C)[C@H](CN(C)Cc2ccc(Oc4ccccc4)cc2)O3)cc1`, for which the cytotoxicity call is “active”.

In the case of `Cc1ccc(S(=O)(=O)Nc2ccc3c(c2)C(=O)N([C@H](C)CO)C[C@H](C)[C@H](CN(C)S(=O)(=O)c2ccc(F)cc2)OCCCC[C@H](C)O3)cc1`, the cytotoxicity call was “inactive”.

For the compound `C[C@@H]1CN([C@H](C)CO)C(=O)Cc2cc(NC(=O)Cn3cnnn3)ccc2O[C@H]1CN(C)S(=O)(=O)c1ccc(Cl)cc1`, the cytotoxicity call was “inactive”.

For `C[C@@H]1CCCCO[C@H](CN(C)S(=O)(=O)c2ccccc2)[C@@H](C)CN([C@@H](C)CO)C(=O)c2cc(NC(=O)CCC(F)(F)F)ccc2O1`, the cytotoxicity call was “inactive”.

For `C[C@H](CO)N1C[C@H](C)[C@H](CN(C)Cc2ccc(F)cc2)Oc2ncc(C#Cc3cccnc3)cc2C1=O`, the cytotoxicity call is “active”.

As for `CC(C)[Si]1(C(C)C)OCc2cc(-c3ccc(-c4ccc(Cl)c(Cl)c4)o3)nc(-c3ccccc3)c21`, the cytotoxicity call was “inactive”.

`Cc1cc(C)c2[nH]c3ccccc3c2n1`: the cytotoxicity call was “active”.

As for `CC[C@H](C)n1ncn(-c2ccc(N3CCN(c4ccc(OC[C@H]5CO[C@](Cn6cncn6)(c6ccc(Cl)cc6Cl)O5)cc4)CC3)cc2)c1=O`, the cytotoxicity call is “inactive”.

On to `C[C@H]1CCCCO[C@@H](CN(C)C(=O)Nc2cccc3ccccc23)[C@@H](C)CN([C@@H](C)CO)C(=O)c2cc(NS(=O)(=O)c3ccccc3)ccc2O1`, for which the cytotoxicity call was “inactive”.

`CN1CCN(C(=O)C[C@@H]2CC[C@H]3[C@H](COc4ccc(NC(=O)c5ccc(F)c(F)c5)cc4C(=O)N3C)O2)CC1`: the cytotoxicity call was “inactive”.

`C[C@@H]1CN([C@H](C)CO)C(=O)Cc2cc(NS(=O)(=O)c3ccc(F)cc3)ccc2O[C@@H]1CN(C)S(=O)(=O)c1cn(C)cn1`: the cytotoxicity call was “inactive”.

On to `O=C(Cc1ccccn1)NCC[C@@H]1CC[C@@H](NC(=O)CN2CCOCC2)[C@@H](CO)O1`, for which the cytotoxicity call was “inactive”.

Consider `C[C@@H]1CN([C@@H](C)CO)C(=O)c2cc(C#CC3(O)CCCC3)cnc2O[C@H]1CN(C)C(=O)CN(C)C`, for which the cytotoxicity call was “inactive”.

Take `Cc1cc(=O)[nH][nH]1`: the cytotoxicity call was “inactive”.

As to `C[C@H]1CCCCO[C@@H](CN(C)C(=O)Nc2cccc3ccccc23)[C@@H](C)CN([C@@H](C)CO)C(=O)c2cc(NS(=O)(=O)c3ccc(F)cc3)ccc2O1`, the cytotoxicity call is “inactive”.

With `COc1ccc(S(=O)(=O)N(C)C[C@@H]2Oc3ncc(C#CC4(O)CCCC4)cc3C(=O)N([C@@H](C)CO)C[C@@H]2C)cc1`, the cytotoxicity call was “inactive”.

On to `C[C@H](CO)N1C[C@H](C)[C@@H](CN(C)S(=O)(=O)c2ccccc2)OCCCC[C@H](C)Oc2ccc(NC(=O)Nc3ccc(C(F)(F)F)cc3)cc2C1=O`, for which the cytotoxicity call was “inactive”.

Take `C[C@@H]1CN([C@@H](C)CO)C(=O)Cc2cc(NC(=O)Nc3cccc4ccccc34)ccc2O[C@H]1CN(C)Cc1ccc(-c2ccccc2)cc1`: the cytotoxicity call is “inactive”.

In the case of `CC(C)CN1C(=O)[C@@]2(c3ccc([N+](=O)[O-])cc3)CC(=O)N(CC3C4CC5CC(C4)CC3C5)[C@@H]2c2ccc(CO)cc21` (stereo partly specified), the cytotoxicity call is “inactive”.

As to `Cc1ccc(S(=O)(=O)Nc2ccc3c(c2)C(=O)N([C@@H](C)CO)C[C@H](C)[C@@H](CN(C)C(=O)Nc2ccc(F)cc2)OCCCC[C@@H](C)O3)cc1`, the cytotoxicity call was “inactive”.

Turning to `COc1ccc(S(=O)(=O)N(C)C[C@@H]2OCCCC[C@H](C)Oc3ccc(NS(=O)(=O)c4ccc(Cl)cc4)cc3C(=O)N([C@H](C)CO)C[C@H]2C)cc1`, the cytotoxicity call was “active”.

In the case of `C[C@@H]1CCCCO[C@H](CN(C)S(C)(=O)=O)[C@@H](C)CN([C@H](C)CO)C(=O)c2cc(NS(=O)(=O)c3cn(C)cn3)ccc2O1`, the cytotoxicity call was “inactive”.

Consider `C[C@H]1CN([C@@H](C)CO)C(=O)Cc2cc(NC(=O)Nc3ccc(C(F)(F)F)cc3)ccc2O[C@H]1CN(C)CC1CCCCC1`, for which the cytotoxicity call was “active”.

As to `C[C@H](CO)N1C[C@H](C)[C@H](CN(C)C(=O)NC2CCCCC2)Oc2c(NC(=O)C3CCOCC3)cccc2C1=O`, the cytotoxicity call is “inactive”.

Regarding `Cc1ccc(S(=O)(=O)Nc2ccc3c(c2)CC(=O)N([C@H](C)CO)C[C@@H](C)[C@@H](CN(C)Cc2ccc(Cl)c(Cl)c2)O3)cc1`, the cytotoxicity call was “active”.

On to `CC(C)NC(=O)Nc1ccc2c(c1)C(=O)N([C@@H](C)CO)C[C@@H](C)[C@H](CN(C)C(=O)Nc1ccc(C(F)(F)F)cc1)OCCCC[C@@H](C)O2`, for which the cytotoxicity call was “active”.

With `C[C@@H]1CN([C@@H](C)CO)C(=O)c2cc(NC(=O)NC3CCCCC3)ccc2O[C@@H](C)CCCCO[C@@H]1CN(C)Cc1ccncc1`, the cytotoxicity call was “inactive”.
